According to the supplement of paper PMC10338343:
± gives the standard deviation. Whole data set: some 8,200 sequences, median “pre-steady-state target cleavage rate” near 0.024, cut for the highest 2% near 1.3. Only a selection was taken, and the highest values are over-represented in it overall.

Tested on: MIWI (PIWIL1) piRISC loaded with L1MC piRNA (30 nt)
Assay: pre-steady-state target cleavage rate (min^-1); MIWI and MILI are mouse PIWI proteins and EfPiwi is from a freshwater sponge; tags in brackets are library labels; higher = faster piRNA-guided slicing of the target
Settings: guide: L1MC piRNA 5'p-UAACUAAAUACUAUGCAAGCUGUAGGUCCU
Experimental: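 Cleave-'n-Seq: a library of target RNAs (target site embedded in constant flanks, ACAGCATTCCGCGTTAGTGATATCCG... 5' flank; DNA-blocked outside the site) at 0.1 nM was incubated with 1 nM active mouse MILI or MIWI piRISC (synthetic 5'-monophosphorylated piRNA guide) with or without 500 nM mouse GTSF1 at 33 °C for 1 min to 16 h. Uncleaved targets were sequenced and normalised to non-target controls, and the pooled three trials were fitted to a burst-and-steady-state model to give the pre-steady-state cleavage rate (min^-1; k3 is constrained to at most 1e-4). Sequence is the target site only; target names encode pairing extent (gX:gY) and contiguous / 1-mismatch / 2-mismatch / bulge geometry. Fits with R² ≤ 0 are excluded.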

[1] = auxiliary factor: 500 nM mouse GTSF1
[2] = auxiliary factor: none (no GTSF1)

Row | Sequence | pre-steady-state target cleavage rate [1] | pre-steady-state target cleavage rate [2]
1 | ACCACCUACAGCUUGCAUAGUAUUUAGUUA | 1.16 ± 0.056 | 0.0927 ± 0.017
2 | UCGUCCUUCAGCUUGCAUAGUAUUUAGUUA | 1.41 ± 0.038 | 0.0596 ± 0.01
3 | UCCACCUACAGCUUGCAUAGUAUUUAGGUUA | 0.409 ± 0.062 | 0.0153 ± 0.0045
4 | UCCUGGUAAAGCUUGCAUAGUAUUUAGUUA | 0.551 ± 0.037 | 0.0419 ± 0.0086
5 | UCGACCUUCUGCUUGCAUAGUAUUUAGUUA | 1.45 ± 0.048 | 0.0653 ± 0.011
6 | UCCUGCUACAGCUUGCAUAGAUUUUAGAAA | 0.00439 ± 0.0033 | 
7 | UCGACCUACAGCUUGCAUAGUAUUUAGUUA [g2:g28:cont:t1A] | 1.56 ± 0.056 | 0.0936 ± 0.017
8 | UCCUCCUAGCAGCUUGCAUAGUAUUUAGUUA | 1.12 ± 0.046 | 0.0448 ± 0.0093
9 | AGGUCGUACAGCUUGCAUAGUAUUUAGUUA | 1.44 ± 0.065 | 0.0817 ± 0.012
10 | AGGACCUACAGCUUCGCAUAGUAUUUAGUUA | 1.27 ± 0.071 | 0.0296 ± 0.0087
11 | UCGACCUACAGCUUGCAUAGUAUUUAGUA | 0.778 ± 0.039 | 0.0159 ± 0.0051
12 | AGGACCUACAGCUUGCAUAGUAUUUAGUUG [g2:g30:cont:t1G] | 0.455 ± 0.046 | 0.0773 ± 0.018
13 | UGGACCUACAGCUUCGCAUAGUAUUUAGUUA | 1.43 ± 0.1 | 0.0229 ± 0.0062
14 | UCGACCUACAGCUUCGCAUAGUAUUUAGUUA | 1.33 ± 0.07 | 0.0168 ± 0.004
15 | UCCUGGAUGUCCUUGCUUAGUAUUUAGUAA | 0.00726 ± 0.004 | 
16 | AGGACCUACAGCCUUGCAUAGUAUUUAGUUA | 1.23 ± 0.069 | 0.0878 ± 0.019
17 | UCCUGGAACAGCUUGCAAAGUAUUUUCAAA | 0.0876 ± 0.018 | 0.00328 ± 0.002
18 | UGGACCUACAGCUUGCAUAGUAUAAACAAA | 0.14 ± 0.028 | 
19 | UCGACCUACAGCUUGCAAAGUAUUUACAAA | 0.33 ± 0.035 | 0.00465 ± 0.002
20 | UCCACCUACAACUUGCAUAGUAUUUAGUUA | 0.869 ± 0.025 | 0.0505 ± 0.0067
21 | UCCACGUUCAGCUUGCAUAGUAUUUAGUUA | 1.42 ± 0.057 | 0.0658 ± 0.011
22 | AGGACCUACAGCUUACAUAGUAUUUAGUUA | 1.28 ± 0.064 | 0.0655 ± 0.011
23 | UCCUGCAACAGCUUGCAUAGUAUUUAGUUA | 1.57 ± 0.12 | 0.0696 ± 0.017
24 | UGGACCUACAGCUUGCAAAGUAUUUAGUUA | 1.36 ± 0.058 | 0.0474 ± 0.0097
25 | UCCUCCUAGAGCUUGCUUAGUAUUUAGUUA | 1.04 ± 0.059 | 0.0213 ± 0.0041
26 | UCCUGGAUGUCGAACGUAAGUAUUUAUUA | < 0.0001 | < 0.0001
27 | UCCUGCUCAGCUUGCAUAGUAUUUAGUUA | 1.09 ± 0.043 | 0.0636 ± 0.013

Row | Sequence | pre-steady-state target cleavage rate [1] | pre-steady-state target cleavage rate [2]
28 | UGGACCAACAGCUUGCAUAGUAUUUAGUAA | 1.17 ± 0.06 | 0.0641 ± 0.015
29 | AGGACCUACAGCUUGCAUGUAUUUAGUUA | 0.485 ± 0.048 | 0.00718 ± 0.0034
30 | UGGACCUACAGCUUGCAUAGUAUUAAGAUA | 0.174 ± 0.028 | 0.00558 ± 0.0024
31 | AGGACCUACAGCUUGCAUAGUAUUUAGUUC [g2:g30:cont:t1C] | 0.664 ± 0.055 | 0.0568 ± 0.01
32 | UCCUGGAACAGCUUGCAAUGUAUUUAGUUA | 0.265 ± 0.02 | 0.00723 ± 0.0039
33 | UCCUGGUACAGCUUGCAUAGUAUUUAGUUA [g2:g24:cont:t1A] | 0.82 ± 0.041 | 0.0692 ± 0.013
34 | UCCUGGUUACAGCUUGCAUAGUAUUUAGUUA | 1.01 ± 0.048 | 0.0561 ± 0.011
35 | UCCUGCUACAGCUUGCAUAGUCUUUAGUUA | 0.279 ± 0.034 | 0.0195 ± 0.0047
36 | AGGACCUACAGCUUGGAUAGUAUUUACUUA | 0.478 ± 0.054 | 0.0287 ± 0.0043
37 | UCCUCCUACAGCUUGCAUAGAAUUUACAAA | 0.295 ± 0.045 | 
38 | AGGAGGUACAGCUUGCAUAGUAUUUAGUAA | 0.803 ± 0.079 | 0.0437 ± 0.0095
39 | UCCUGGAUGAGCUUGAAUAGUAUUUAGUUA | 0.944 ± 0.045 | 0.0233 ± 0.007
40 | UCCUGGAUGUCGUUGCAUAGUAUUUAGGUUA | 0.00749 ± 0.0034 | 
41 | UCCUGCUACUCGUUGCAUAGUAUUUACAAA | 0.0303 ± 0.0091 | 
42 | UCGUGCUACAGCUUGCAUAGUAUUUAGUUA | 1.38 ± 0.059 | 0.0704 ± 0.012
43 | UCCUGGAACAGCUUGCAUAGUAAUUACAAA | 0.129 ± 0.038 | 
44 | AGGACCUACAGCUUGCAUAGUAUUUAGUGA | 1.01 ± 0.085 | 0.0934 ± 0.018
45 | UCCACCGUACAGCUUGCAUAGUAUUUAGUUA | 1.18 ± 0.054 | 0.0628 ± 0.012
46 | UCGACCUACACCUUGCAUAGAAUUUAGUUA | 0.395 ± 0.07 | 0.0128 ± 0.0024
47 | UCCUGCUACAGCUUGCGUAGUAUUUAGUUA | 0.806 ± 0.044 | 0.0172 ± 0.0034
48 | UCCUGGCACAGCUUGCAUAGUAUUUAGUUA | 0.456 ± 0.081 | 0.0452 ± 0.011
49 | ACCUCCUACAGCUUGCAUAGUAUUUAGUUA | 1.35 ± 0.052 | 0.0784 ± 0.012
50 | AGGACCUACAGCUUGCAUAGUAUUAGUUA | 0.385 ± 0.053 | 0.00372 ± 0.003
51 | UCGACCUAUCAGCUUGCAUAGUAUUUAGUUA | 1.61 ± 0.06 | 0.0851 ± 0.018
52 | UGGAGGUACAGCUUGCAUAGUAUUUAGUAA | 0.794 ± 0.065 | 0.0463 ± 0.0071
53 | UCCUCCUACAGCUUGCAUAGUACUUUAGUUA | 0.588 ± 0.024 | 0.00867 ± 0.0017
54 | UCGACCUACACUUGCAUAGUAUUUAGUUA | 1.09 ± 0.045 | 0.0331 ± 0.0076

Row | Sequence | pre-steady-state target cleavage rate [1] | pre-steady-state target cleavage rate [2]
55 | UCGACCUACAGCUUGCAUAGUAUUUAGUAA | 1.15 ± 0.061 | 0.0683 ± 0.014
56 | AGCUGCUACAGCUUGCAUAGUAUUUAGUUA | 1.49 ± 0.07 | 0.0697 ± 0.012
57 | UGGACGUACAGCUUGCAAAGUAUUUAGUUA | 1.3 ± 0.045 | 0.0558 ± 0.0096
58 | AGGACCUACAGCUUGCAUAGUAUUUAGUUU [g2:g30:cont:t1U] | 1.64 ± 0.079 | 0.165 ± 0.036
59 | UCCUGCAACAGCAUGCAUAGUAUUUAGUUA | 1.36 ± 0.087 | 0.0331 ± 0.0088
60 | UGACCUACAGCUUGCAUAGUAUUUAGUUA | 1.57 ± 0.061 | 0.0842 ± 0.016
61 | UCCUGGAACUCCUUGCAUAGUAUUUAGUUA | 0.46 ± 0.048 | 0.00821 ± 0.0033
62 | UCCUGGAUGACGCUUGCAUAGUAUUUAGUUA | 0.911 ± 0.059 | 0.0648 ± 0.0085
63 | UGGACCUACACGCUUGCAUAGUAUUUAGUUA | 1.06 ± 0.06 | 0.0641 ± 0.013
64 | UCCUGGUUGAGCUUGCAUAGUAUUUAGAAA | 0.135 ± 0.024 | 0.00555 ± 0.0033
65 | UCCACCUUACAGCUUGCAUAGUAUUUAGUUA | 1.03 ± 0.043 | 0.0654 ± 0.013
66 | UCGACCUACAGCUUGCAUAUAUUUAGUUA | 0.489 ± 0.044 | 
67 | UCCACCACAGCUUGCAUAGUAUUUAGUUA | 0.992 ± 0.035 | 0.0505 ± 0.0088
68 | UCCACCUAGAGCUUGCAUAGUUUUUAGUUA | 0.22 ± 0.03 | 0.0119 ± 0.0015
69 | UGGACCUACAGCUGUGCAUAGUAUUUAGUUA | 1.28 ± 0.11 | 0.0389 ± 0.0098
70 | UCCUCCUACAGCUUGCUAAGUAUUUAGUAA | 0.066 ± 0.012 | 
71 | UCCUGGUACACCUAGCAUAGUAUUUAGUUA | 0.278 ± 0.063 | 0.00414 ± 0.0028
72 | AGUACCUACAGCUUGCAUAGUAUUUAGUUA | 1.23 ± 0.064 | 0.0796 ± 0.013
73 | UGGUCCUACAGCUUGCAUAGUAUUUAGUUA | 1.16 ± 0.052 | 0.0862 ± 0.015
74 | UCCACCUACAGCUUGCAUAGUAAAUACAAA | 0.155 ± 0.037 | 
75 | UCGACCUACAGCUUGCAUAGUAUUUAGUUC [g2:g28:cont:t1C] | 1.22 ± 0.045 | 0.0714 ± 0.013
76 | UCCUCCUACUGCUUGCAUAGUAUUUAGAUA | 0.185 ± 0.024 | 0.0115 ± 0.002
77 | UCGAACUACAGCUUGCAUAGUAUUUAGUUA | 1.39 ± 0.049 | 0.0698 ± 0.011
78 | UCCUGGAACAGCUUGGUAAGUAUUUAGUUA | 0.00797 ± 0.0031 | 
79 | UCCAGCUACAGCUUGCAUAGUUUUUAGUUA | 0.253 ± 0.026 | 0.0203 ± 0.0032
